# From PubChem BioAssay (NCATS)
# Several values for one entry are separate records, joined by “and”; a condition that tells them apart may be missing. Identical values can stand only once. Results filed as inconclusive are left out. Activity calls are given as the source filed them. Unless noted, calls follow the shape of the dose curve; as a rule, active = well fitted curve in the direction sought with a large enough effect; inconclusive = small, poorly fitted or top-dose-only effect, or another doubt; inactive = no such curve, though single readings can be large; an effect the other way counts as inactive or inconclusive.
# Key:
# [1] = Quantitative High-Throughput drug screen in 47 multiple myeloma cell lines against the NCATS MIPE library collection: PCM6_Riken cell viability assay (AID 1919870); also: nearly all actives have a fitted effect of over 30% in size; also: potency is read from the fitted curve at half-maximal effect
# Method in brief: (§1)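 Plated at 500 cells per well, myeloma lines received MIPE 4.0 compounds by pin tool. Following 48 h culture at 37 °C, CellTiter-Glo luminescence gave viability relative to DMSO and media-only controls.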
# [2] = Quantitative High-Throughput drug screen in 47 multiple myeloma cell lines against the NCATS MIPE library collection: KMS11_JCRBsus cell viability assay (AID 1919873); also: nearly all actives have a fitted effect of over 50% in size; also: potency is read from the fitted curve at half-maximal effect
# Method in brief: as §1
# [3] = Quantitative High-Throughput drug screen in 47 multiple myeloma cell lines against the NCATS MIPE library collection: KMS28BM_JCRB cell viability assay (AID 1919874); also: nearly all actives have a fitted effect of over 35% in size; also: potency is read from the fitted curve at half-maximal effect
# Method in brief: as §1
# [4] = qHTS profiling for inhibitors of Plasmodium falciparum proliferation (AID 504749); also: nearly all actives have a fitted effect of over 60% in size; also: potency is read from the fitted curve at half-maximal effect;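 as to activity, negative = inhibition: 0% = DMSO vehicle and full inhibition = artemisinin control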; settings: P. falciparum in erythrocytes, SYBR Green DNA, 72 h
# Method in brief: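 Three-day growth assay of blood-stage parasites in erythrocytes (0.3% parasitemia, 2.5% hematocrit) at 37 C, 5% CO2, quantified by SYBR Green DNA staining after overnight detergent lysis.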
# [5] = Quantitative High-Throughput drug screen in 47 multiple myeloma cell lines against the NCATS MIPE library collection: RPMI8226_ATCC cell viability assay (AID 1919871); also: nearly all actives have a fitted effect of over 30% in size; also: potency is read from the fitted curve at half-maximal effect
# Method in brief: as §1
# [6] = Quantitative High-Throughput drug screen in 47 multiple myeloma cell lines against the NCATS MIPE library collection: OPM2_DSMZ cell viability assay (AID 1919872); also: nearly all actives have a fitted effect of over 30% in size; also: potency is read from the fitted curve at half-maximal effect
# Method in brief: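 CellTiter-Glo ATP luminescence gave viability after 48 h compound treatment at 37C of 500 multiple myeloma cells per well. Normalisation used DMSO-only wells as 100% and media-only wells as 0% viability; primary qHTS of approved and investigational drugs.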
# [7] = qHTS for identification of novel therapeutic agents for treatment of microphthalmiaassociated transcription factor (MiT) renal cell carcinoma (RCC) (AID 1963991); settings: CellTiter-Glo, 48 h, stronger effect = lower value
# Method in brief: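 Three TFE3-fusion RCC lines (UOK109, UOK124, UOK145), 500 cells/well in complete medium, were treated with MIPE 4.0 compounds for 48 hours at 37 C. Viability was by CellTiter-Glo luminescence, normalized to DMSO (100%) and empty wells (0%); curves fitted over 11 concentrations.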
# [8] = qHTS drug screen for cell cycle checkpoint inhibitors in PARPi-resistant BRCA-mutant ovarian cancer cell lines. (AID 1963452; calls by dose curve); settings: PEO1/OlaR viability, CellTiter-Glo luminescence, 96 h, stronger effect = lower value
# Method in brief: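 PEO1, PEO4 and PEO1/OlaR ovarian cancer cells, 600 per well, exposed 96 h at 37C to a dilution series. Viability read by CellTiter-Glo luminescence, normalized to DMSO and empty wells; activity summarized as Z-AUC.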
# [9] = at 28.7 µM (top of the series), parasite line B
# [10] = TFE3-RCC UOK109 viability, measured here: UOK109 Z-AUC
# [11] = TFE3-RCC viability, measured here: UOK124 Z-AUC
# [12] = TFE3-RCC viability, measured here: UOK145 Z-AUC
# [13] = at 28.7 µM (top of the series), parasite line A
# [14] = measured here: PEO1 parental Z-AUC
compound,measurement,setting,value
CCOC(=O)N1CCC(=C2c3ccc(Cl)cc3CCc3cccnc32)CC1,Potency,[1],inactive
same,Potency,[2],20.9 µM (active)
same,Potency,[3],23.5 µM (active)
same,"activity, negative = inhibition",[4]; [9],-13.3% (inactive)
same,Potency,[4]; parasite line A,12.6 µM (active)
O=NN(CCCl)C(=O)NCCCl,Potency,[1],inactive
same,Potency,[5],inactive
same,Potency,[6],inactive
same,z-score,[7]; [10],-0.0741
same,z-score,[7]; [11],1.48
same,z-score,[7]; [12],-0.0256
same,"activity, negative = inhibition",[4]; [13],-1.48% (inactive)
same,"activity, negative = inhibition",[4]; [9],4.82% (inactive)
CCCS(=O)(=O)Nc1ccc(F)c(C(=O)c2c[nH]c3ncc(Cl)cc23)c1F,Potency,[1],11.8 µM (active)
same,Potency,[6],inactive
same,Potency,[2],26.4 µM (active)
same,Z-AUC,[8],-0.11 (inactive)
same,Z-AUC,[8]; [14],0.791
same,Z-AUC,[8]; measured here: PEO4 Z-AUC,0.927
Clc1ccc(Nc2nnc(Cc3ccncc3)c3ccccc23)cc1,Potency,[1],14.8 µM (active)
same,Potency,[6],inactive
same,Z-AUC,[8],0.341 (inactive)
same,Z-AUC,[8]; [14],0.338
same,Z-AUC,[8]; measured here: PEO4 Z-AUC,0.325
same,"activity, negative = inhibition",[4]; [13],-16.8% (inactive)
same,"activity, negative = inhibition",[4]; [9],-13.7% (inactive)
O=C(NOC[C@H](O)CO)c1ccc(F)c(F)c1Nc1ccc(I)cc1F,Potency,[1],inactive
same,Potency,[5],0.0296 µM (active)
same,Potency,[2],inactive
same,Potency,[3],inactive
NCCc1ccc(O)c(O)c1,Potency,[5],18.7 µM (active)
same,Potency,[6],13.2 µM (active)
same,Potency,[2],9.35 µM (active)
same,Potency,[3],inactive
same,Z-AUC,[8],0.293 (inactive)
same,Z-AUC,[8]; [14],0.902
same,Z-AUC,[8]; measured here: PEO4 Z-AUC,0.891
same,z-score,[7]; [10],0.759
same,z-score,[7]; [11],0.079
same,z-score,[7]; [12],0.506
same,"activity, negative = inhibition",[4]; [13],-7.96% (inactive)
same,"activity, negative = inhibition",[4]; [9],1.48% (inactive)
CN(C)c1ccc(C2Nc3ccc4ccccc4c3C3=C2C(=O)CC(C)(C)C3)cc1Br (stereo not drawn),Potency,[1],inactive
same,Potency,[6],inactive
same,Potency,[3],inactive
same,Z-AUC,[8],-0.197 (inactive)
same,Z-AUC,[8]; [14],-0.276
same,Z-AUC,[8]; measured here: PEO4 Z-AUC,0.333
Cc1cc(C=c2sc3nc4ccccc4n3c2=O)c(C)n1-c1ccccc1,Potency,[1],inactive
same,Potency,[2],inactive
same,Potency,[3],inactive
Cc1ccccc1C(C(=O)NC1CCCC1)N(C(=O)Cn1cnc2ccccc21)c1cccc(F)c1 (stereo not drawn),Potency,[1],inactive
same,Potency,[5],3.72 µM (active)
same,Potency,[3],inactive
same,z-score,[7]; [10],0.51
same,z-score,[7]; [11],0.839
same,z-score,[7]; [12],0.533
Cc1ccnc(NS(=O)(=O)c2ccc(NC(=O)Nc3ccc(S(=O)(=O)Nc4nccc(C)n4)cc3)cc2)n1,Potency,[1],4.69 µM (active)
same,Z-AUC,[8],-1 (inactive)
same,Z-AUC,[8]; [14],-0.318
same,Z-AUC,[8]; measured here: PEO4 Z-AUC,0.813
Cc1oncc1C(=O)Nc1ccc(C(F)(F)F)cc1,Potency,[1],inactive
same,Potency,[6],inactive
same,Z-AUC,[8],0.594 (inactive)
same,Z-AUC,[8]; [14],0.454
same,Z-AUC,[8]; measured here: PEO4 Z-AUC,0.504
same,"activity, negative = inhibition","[4]; at 12.8 µM (top of the series), parasite line A",-4.31% (inactive)
same,"activity, negative = inhibition","[4]; at 12.8 µM (top of the series), parasite line B",9.52% (inactive)
CC(C=CC1=C(C)CCCC1(C)C)=CC=CC(C)=CC(=O)O,Potency,[1],14.8 µM (active) and 18.7 µM (active)
same,Potency,[3],inactive
CC(C)(N)C(=O)N[C@H](COCc1ccccc1)C(=O)N1CCC2(CC1)CN(S(C)(=O)=O)c1ccccc12,Potency,[6],inactive
same,Z-AUC,[8],1.64 (inactive)
same,Z-AUC,[8]; [14],1.18
same,Z-AUC,[8]; measured here: PEO4 Z-AUC,1.52
Cc1cnc(Nc2ccc(OCCN3CCCC3)cc2)nc1Nc1cccc(S(=O)(=O)NC(C)(C)C)c1,Potency,[6],inactive
same,Potency,[3],0.935 µM (active)
NC(N)=NC(=O)c1nc(Cl)c(N)nc1N,Potency,[6],inactive
same,Z-AUC,[8],-0.792 (inactive)
same,Z-AUC,[8]; [14],-0.971
same,Z-AUC,[8]; measured here: PEO4 Z-AUC,-0.392
CNC(=O)c1ccccc1Sc1ccc2c(/C=C/c3ccccn3)n[nH]c2c1,Z-AUC,[8],0.578 (inactive)
same,Z-AUC,[8]; [14],0.269
same,Z-AUC,[8]; measured here: PEO4 Z-AUC,0.241
